Screening results: PubChem, Center for Chemical Genomics, University of Michigan
Many of the other results were omitted from the sample, so hits are more common in it than they were.
Dicer inh: blocks human Dicer maturation of pre-miR-21; cat-ELCCA pre-miR-21 Dicer processing, chemiluminescence; hits give high values; z-score at 25 µM; Q9UPY3; 47,000 compounds, 6% hits; AID 1347074; in the data active = z-score above about 3, passing the limit was not always enough;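 also: plate controls were vehicle for no effect and no enzyme for full effect; higher signal means more uncleaved substrate so more Dicer inhibition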
* = called active by the depositor.

SMILES	Dicer inh
Cc1cc(NNC(=O)Nc2ccc(Cl)cc2)nc2c1c(C)nn2C	0.76
CCCCCN1C(=O)c2cccc3cccc(c23)C1=O	-0.15
CCOC(=O)C1=C(C)NC(=O)NC1c1ccc(N(C)C)c([N+](=O)[O-])c1 (configuration not stated)	-1.1
c1ccc2sc(SCCCN3CCCCC3)nc2c1	-0.7
COCCCNC(=S)NNC(=S)Nc1ccccc1	3.6*
CSc1nc(C)nc(-c2cccc(CSc3ccccc3)c2)c1C#N	-0.22
COc1ccc(-c2c(N)n[nH]c2C)cc1OC	4.9*
Cc1ccc(S(=O)(=O)Oc2c(Cc3ccccc3)c(=O)n(C)c3ccccc23)cc1	3.8*
Cc1ccc(Oc2ncc(Cl)cc2C(F)(F)F)c2c1CCC2	-0.87
CCOC(=O)c1c(NC(=O)CC)sc2c1CC(C)(C)OC2	1
COC(=O)C(C)SCC(=O)Nc1c(C)cccc1C (configuration not stated)	0.14
CCOC(=O)c1sc(NC(=O)C2CCCC2)c(C(=O)OCC)c1C	-0.74
O=[N+]([O-])c1cccc(-c2csc(=S)n2Nc2ccccc2)c1	-1.6
CCOC(=O)c1c(N/N=C/c2ccc(O)cc2)n[nH]c1C	0.23
COc1cc(C(Sc2ccccc2)Sc2ccccc2)cc(OC)c1OC	-0.32
COC(=O)c1cn(CCOc2ccccc2)c2ccccc12	3.1*
Cc1ccc2c(c1)-c1cc(C)nn1C(c1ccc(O)cc1O)N2 (configuration not stated)	3.7*
COC(=O)c1cnn2c(C(F)F)cc(-c3ccc(C)cc3)nc12	-1.5
O=C1OCc2cccc3cccc(c23)S(=O)c2cccc3cccc1c23 (configuration not stated)	-1.2
FC(F)(F)c1ccc(NCn2nnc3ccccc32)cc1	-5.3
O=C1/C(=C/c2c(F)c(F)c(F)c(F)c2F)SC(=S)N1/N=C/c1ccc(Cl)cc1Cl	12*
CC(C)(C)NC(=S)N/N=C/c1ccccc1Cl	-0.13
CCN(CC)c1nc2ccccc2c(=O)s1	3.7*
CC(Oc1ccc(Oc2ccc(C(F)(F)F)cc2)cc1)C(=O)NNC(=O)c1ccc([N+](=O)[O-])cc1 (configuration not stated)	-0.53
COc1cc(C(=O)c2c(C)c(C)c(C)c(C)c2C)cc(OC)c1OC	-0.31
SMILES	Dicer inh
Nc1nc(/C=C/c2ccccc2)nc(-c2ccccc2O)n1	-0.1
CSc1scc(NC(=O)Nc2cccc(Cl)c2)c1S(=O)(=O)C(C)C	-0.57
S=C(NNc1ccccc1)Nc1c(Cl)cccc1Cl	-2.6
O=C(CSc1nc(-c2ccccc2)cc(C(F)(F)F)n1)Nc1ccc2c(c1)OCO2	0.02
CC1=C(C#N)C(c2ccc(F)cc2)C2=C(CC(c3ccccc3)CC2=O)N1 (configuration not stated)	1.1
Fc1cccc(CSC2=NCN(C3CC3)CN2)c1	0.28
O=C(c1cccs1)c1cn(CCOc2ccc(F)cc2)c2ccccc12	3.5*
Cc1cccn2cc(-c3ccc(F)cc3)cc12	4.4*
CCC12CN3CC(CC)(CN(C1)C3c1ccccc1F)C2=O (configuration not stated)	1.4
O=S(=O)(NC(=S)Nc1ccc(Cl)c(Cl)c1)c1ccccc1	1.5
N#CC1=C(SCC(N)=O)NC2=C(C(=O)CCC2)C1c1ccccc1Cl (configuration not stated)	-0.81
FC(F)(F)c1cc(-c2ccc3c(c2)OCO3)n[nH]1	-0.7
COc1ccccc1C1CCN(C(=O)[C@@H](C)N2CCN(c3ccc(C(F)(F)F)cn3)CC2)CC1	0.46
O=S(=O)(/N=C(\NNC(=S)Nc1cccc(C(F)(F)F)c1)N1CCCC1)c1ccccc1	-1.2
CC1CCc2c(sc3nnn(CC(=O)OC(C)C)c(=O)c23)C1 (configuration not stated)	1.4
COc1ccc(OCc2nnc3n2N=C(c2ccc(Br)cc2)CS3)cc1	3*
CS(=O)(=N/C=C(\C#N)C(=O)c1ccc(Cl)cc1)c1ccc(OC(=O)c2ccc(Cl)cc2)cc1 (configuration not stated)	-1.1
Fc1ccc(-c2nnc3ccc4ccccc4n23)cc1	-0.03
CCOC(NC(=O)Nc1ccccc1C(F)(F)F)(C(F)(F)F)C(F)(F)F	-1.4
CCCCCCCCc1ccc(C(=O)CCC(=O)O)cc1	-0.77
O=C(O)c1cc2n(n1)C(C(F)(F)F)CC(c1ccco1)N2 (configuration not stated)	-0.34
COC(=O)C1=C(N)n2c(s/c(=C\c3ccc(Cl)cc3)c2=O)=C(C#N)C1c1ccc(Cl)cc1 (configuration not stated)	-0.73
CCc1ccc(NC(=S)NNS(=O)(=O)c2ccc(C)cc2)cc1	-0.96
Cc1nc(C(F)(F)F)ccc1C(=O)N1CCSCC1	-0.12
Clc1ccc(CSc2ccccc2-n2cccc2)cc1	0.87
Cc1nc2c(=O)n(C)c3c(c(=O)n(C)c(=O)n3C)c2o1	4.8
O=S(=O)(c1ccc2c(c1)OCCO2)N1CCN(Cc2ccc3c(c2)OCO3)CC1	-0.58
O=C(O)CCCc1c[nH]c2ccccc12	0.68
